Results: PubChem BioAssay (Tox21)
Where “and” joins values, the source holds several entries; their conditions need not be identical. Equal entries are not always repeated. Inconclusive results are not listed. Calls of active or inactive are those of the source. Unless noted, calls come from the whole dose curve; as a rule, active = well fitted curve in the direction sought with a large enough effect in the repeat runs; inconclusive = weak or mixed curves; inactive = no such curve, though single readings can be large; an effect the other way counts as inactive or inconclusive.

Tests used:
[1] = qHTS assay to identify small molecule agonists of the hypoxia (HIF-1) signaling pathway - cell viability counter screen (AID 1224844; calls by dose curve; note: nearly all actives have a fitted effect of over 50% in size)
Procedure, shortened: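 HRE-bla ME-180 cells, 2,000/well in 0.5% dialyzed FBS medium, treated 17 h at 37C with compounds. Viability read in the same wells as the bla reporter, by CellTiter-Glo luminescence after 30 min at room temperature.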

[2] = qHTS assay to identify small molecule agonists of H2AX (AID 1224845; active = well fitted activation curve with a large enough effect in the signal ratio in the repeat runs, not every such curve was filed as active; the % refers to the signal ratio)
Procedure, shortened: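 Wild-type CHO-K1 cells, plated overnight, exposed 3hr at 37C to 15 concentrations (0.76% DMSO final). Lysed, then HTRF anti-pH2AX (S139) cryptate and anti-H2AX-d2 antibodies, 24 hr room temperature; 665/620 nm emission read.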

[3] = qHTS assay to identify small molecule agonists of the hypoxia (HIF-1) signaling pathway (AID 1224846; active = well fitted activation curve with a large enough effect in the signal ratio in the repeat runs, not every such curve was filed as active; the % refers to the signal ratio)
Procedure, shortened: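 HRE-bla ME-180 beta-lactamase reporter cells in medium with 0.5% dialyzed FBS, pre-incubated 5 h then exposed to compounds 17 h at 37C, 5% CO2; reporter induction read with CCF4-AM FRET substrate.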

[4] = qHTS assay to identify small molecule agonists of H2AX - cell viability counter screen (AID 1224847; calls by dose curve; note: top concentration of the series differs between compounds; nearly all actives have a fitted effect of over 30% in size)
Procedure, shortened: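 CHO-K1 wt, 1000 cells/well, o/n 37C; cpds 15 conc, 3 h 37C, 0.76% DMSO; CellTiter-Glo, 30 min RT, luminescence.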

[5] = qHTS RealTime-Glo MT Cell Viability Assay in HepG2 cells - 24 hour (AID 1224867); note: nearly all actives have a fitted effect of over 50% in size
Procedure, shortened: (§1)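 HepG2 suspension premixed with RealTime-Glo reagents is plated at 600 cells per well and left 5 h at 37 C/5% CO2. Compounds in DMSO then go in, and bioluminescence reflecting viable cell number is recorded over 40 h.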

[6] = qHTS RealTime-Glo MT Cell Viability Assay in HEK293 cells - 32 hour (AID 1224868); note: top concentration of the series differs between compounds; nearly all actives have a fitted effect of over 50% in size
Procedure, shortened: (§2)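 Reads taken at 0, 8, 16, 24, 32 and 40 h from the same wells. HEK293 cells (600/well) carried RealTime-Glo reagents from seeding, with compound added after a 5 h settle at 37 C.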

[7] = A CellTox Green Cytotoxicity Assay to monitor cytotoxicity in HEK293 cells - 0 hour (AID 1224869); note: nearly all actives have a fitted effect of over 50% in size
Procedure, shortened: (§3)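 HEK293 cells, 600/well, were preincubated 5 hours and then exposed to compounds at 37 C for up to 40 hours. A cell-impermeant cyanine dye staining dead-cell DNA was read by fluorescence at 0, 8, 16, 24, 32 and 40 h time points.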

[8] = qHTS RealTime-Glo MT Cell Viability Assay in HepG2 cells - 40 hour (AID 1224870); note: nearly all actives have a fitted effect of over 50% in size
Procedure, shortened: (§4)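 HepG2 cells (600/well) mixed with RealTime-Glo MT reagent, settled 5 h at 37 C/5% CO2 before compound addition. Nonlytic NanoLuc luminescence from viable-cell prosubstrate reduction read repeatedly during 40 h treatment at 37 C.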

[9] = A CellTox Green Cytotoxicity Assay to monitor cytotoxicity in HEK293 cells - 40 hour (AID 1224871); note: nearly all actives have a fitted effect of over 45% in size
Procedure, shortened: as §3

[10] = qHTS RealTime-Glo MT Cell Viability Assay in HEK293 cells - 16 hour (AID 1224872)
Procedure, shortened: as §2

[11] = qHTS RealTime-Glo MT Cell Viability Assay in HepG2 cells - 8 hour (AID 1224873); note: nearly all actives have a fitted effect of over 55% in size
Procedure, shortened: as §4

[12] = qHTS RealTime-Glo MT Cell Viability Assay in HEK293 cells - 40 hour (AID 1224874); conditions: RealTime-Glo luminescence; max response: hits give low values; note: nearly all actives have a fitted effect of over 50% in size
Procedure, shortened: (§5)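 600 cells/well were plated with the nonlytic NanoLuc/prosubstrate reagent, pre-incubated 5 h, then given 23 nL of compound in DMSO. Incubation at 37 C for 40 h, with luminescence from viable-cell-reduced substrate read repeatedly from 0 h.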

[13] = A CellTox Green Cytotoxicity Assay to monitor cytotoxicity in HEK293 cells - 24 hour (AID 1224875); note: series mostly up to about 77 µM; nearly all actives have a fitted effect of over 45% in size
Procedure, shortened: as §3

[14] = A CellTox Green Cytotoxicity Assay to monitor cytotoxicity in HepG2 cells - 16 hour (AID 1224876); note: nearly all actives have a fitted effect of over 45% in size
Procedure, shortened: (§6)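 HepG2 cells, 600/well, preincubated 5 h with CellTox Green dye, then exposed to Tox21 compounds in DMSO at 37 C for up to 40 h. Dead-cell DNA fluorescence read at the indicated time point.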

[15] = A CellTox Green Cytotoxicity Assay to monitor cytotoxicity in HepG2 cells - 24 hour (AID 1224878); note: nearly all actives have a fitted effect of over 45% in size
Procedure, shortened: as §6

[16] = A CellTox Green Cytotoxicity Assay to monitor cytotoxicity in HepG2 cells - 40 hour (AID 1224879); note: nearly all actives have a fitted effect of over 40% in size
Procedure, shortened: as §6

[17] = qHTS RealTime-Glo MT Cell Viability Assay in HEK293 cells - 0 hour (AID 1224880)
Procedure, shortened: as §5

[18] = qHTS RealTime-Glo MT Cell Viability Assay in HepG2 cells - 32 hour (AID 1224877); note: nearly all actives have a fitted effect of over 55% in size
Procedure, shortened: as §1
% is set by controls: 0 for no effect and ±100 for the full control effect.

CCOC(=O)C1OC1(C)c1ccccc1 (configuration not stated)
inactive: Potency [1] | Potency [2] | outcome [3] | Potency [4] | Potency [5] | Potency [6] | Potency [7] | Potency [8] | Potency [9] | Potency [10] | Potency [11] | max response [12] 0.105% and 2.55% | Potency [13] | Potency [14] | Potency [15] | Potency [16] | outcome [17]

COC1CC(=C(c2cccs2)c2cccs2)C[N+](C)(C)C1 (configuration not stated)
inactive: Potency [1] | Potency [2] | outcome [3] | Potency [4] | Potency [5] | Potency [6] | Potency [7] | Potency [8] | Potency [9] | Potency [10] | Potency [11] | max response [12] -21.7% | Potency [13] | Potency [18] | Potency [15] | Potency [16] | outcome [17]

O=CC=O
inactive: Potency [1] | Potency [2] | outcome [3] | Potency [4] | Potency [5] | Potency [6] | Potency [8] | Potency [9] | Potency [10] | Potency [11] | max response [12] 2.31% | Potency [13] | Potency [14] | Potency [18] | Potency [15] | Potency [16] | outcome [17]

C=CC(=O)OCC
inactive: Potency [1] | Potency [2] | outcome [3] | Potency [4] | Potency [5] | Potency [6] | Potency [7] | Potency [8] | Potency [9] | Potency [10] | Potency [11] | max response [12] -11.3% | Potency [13] | Potency [14] | Potency [18] | Potency [15] | Potency [16] | outcome [17]

COC(=O)C1(O)c2ccccc2-c2ccccc21
inactive: Potency [1] | Potency [2] | outcome [3] | Potency [4] | Potency [5] | Potency [6] | Potency [7] | Potency [8] | Potency [9] | Potency [10] | max response [12] -22.2% | Potency [13] | Potency [14] | Potency [18] | Potency [15] | Potency [16] | outcome [17]

CC(Oc1cccc(Cl)c1)C(=O)O (configuration not stated)
inactive: Potency [1] | Potency [2] | outcome [3] | Potency [4] | Potency [5] | Potency [6] | Potency [7] | Potency [8] | Potency [9] | Potency [10] | Potency [11] | max response [12] 9.01% | Potency [13] | Potency [14] | Potency [18] | Potency [15] | Potency [16] | outcome [17]

NC(=S)c1c(Cl)cccc1Cl
inactive: Potency [1] | Potency [2] | outcome [3] | Potency [4] | Potency [5] | Potency [6] | Potency [7] | Potency [8] | Potency [9] | Potency [10] | Potency [11] | max response [12] -2.31% | Potency [13] | Potency [14] | Potency [18] | Potency [15] | Potency [16] | outcome [17]
